# Test results as given in PubChem BioAssay (NCATS).
# Test: qHTS profiling of the MIPE4 collection as inhibitors of Plasmodium falciparum (3D7) proliferation (AID 743344);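 further: scaled between DMSO vehicle wells and 0.29 µM artemisinin as full inhibition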
# Conditions: P. falciparum 3D7 in erythrocytes, SYBR Green DNA fluorescence, 72 h; at 28.5 µM
# Source text: Plasmodium falciparum is a virulent malarial parasite that kills 1-2 million people worldwide each year. Transmitted by mosquitoes, the sporozoite form of the parasite enters the blood stream to infect hepatocytes, where they become merozoites that infect red blood cells (erythrocytes). Within erythrocytes, merozoites begin a […] cycle of growth and division, after which the parasite is released to infect new red blood cells. Gametocytes, which form within erythrocytes as well, circulate in the bloodstream and are ingested by the mosquito, thereby completing the life cycle. To profile malarial isolates for differential chemical responses and to identify inhibitors of malarial growth, an assay that measures P. falciparum growth and replication within erythrocytes was employed. This assay uses a DNA binding fluorescent dye (SYBR Green) to detect parasite DNA following cell lysis. Because mature erythrocytes lack DNA, only Plasmodium-derived DNA is detected.
# The SYBR Green viability assay was adapted from a method described previously (Plouffe et al., 2008). For screening 3 ul culture medium was dispensed into 1536 well black clear bottom plates (Aurora Biotechnologies) using a Multidrop Combi (Thermo Fisher Scientific Inc.), 23 nL compounds in DMSO were added by a pin tool (Kalypsys), and 5 ul of erythrocytes infected with P. falciparum (0.3% parasitemia, 2.5% hematocrit final concentration) were added. The plates were incubated at 37 C in a humidified incubator in 5% CO2 for 72 h, and 2 ul lysis buffer (20 mM Tris HCl, 10 mM EDTA, 0.16% saponin, 1.6% triton X, 10X SYBR Green I supplied as 10,000X […] by Invitrogen) was added to each well. The plates were mixed for 25 sec with gentle shaking and incubated overnight at room temperature in the dark. The following morning, fluorescence intensity at 485(14) nm excitation and 535(25) nm emission wavelengths was measured on an EnVision (Perkin Elmer) plate reader. Plate reads were normalized relative to the control inhibitor (0.29 uM artemisinin) and vehicle (DMSO) wells present on each plate and then corrected by an algorithm using vehicle-only control plates at the beginning and end of the compound plate stack.
row,Structure (SMILES),"parasite growth, % of DMSO control"
1,O=C(Oc1ccc([N+](=O)[O-])cc1)N1CCC(C(O)(c2ccc3c(c2)OCO3)c2ccc3c(c2)OCO3)CC1,63%
2,C[C@]12CC[C@@H]3[C@@H](CCC4=CC(=O)CC[C@@H]43)[C@@H]1CC[C@@H]2OC(=O)CCc1ccccc1,65.4%
3,COc1ccc(N(C(=O)Oc2c(C)cccc2C)c2ccnc(Nc3ccc(N4CCN(C)CC4)cc3)n2)c(OC)c1,5.18%
4,CN1[C@H]2CC(O)C[C@H]1[C@H]1O[C@H]12 (stereo not given in full),11.1%
5,C[C@]12Cc3cn[nH]c3C[C@@H]1CC[C@@H]1[C@H]2CC[C@@]2(C)[C@H]1CC[C@]2(C)O,52.2%
6,COc1ccc2c(c1)CC[C@H]1[C@@H]2CC[C@]2(C)[C@@H](NCCCCCCN3C(=O)C=CC3=O)CC[C@H]12,62.7%
7,CC(C)(O)C=CC(=O)[C@](C)(O)[C@H]1[C@H](O)C[C@]2(C)[C@@H]3CC=C4[C@@H](C=C(O)C(=O)C4(C)C)[C@]3(C)C(=O)C[C@@]12C,5.63%
8,CC(=Cc1csc(C)n1)[C@@H]1C[C@H]2O[C@]2(C)CCC[C@H](C)[C@@H](O)[C@@H](C)C(=O)C(C)(C)[C@@H](O)CC(=O)O1,15.3%
9,CC[C@@]1(O)C(=O)OCc2c1cc1n(c2=O)Cc2cc3ccccc3nc2-1,15.1%
10,CN1CCN(c2ccc([N+](=O)[O-])c3no[n+]([O-])c23)CC1,77.4%
11,CCOP(=O)(OCC)C(C)NC(=O)N(CCCl)N=O (stereo not given),103%
12,C#C[C@]1(O)C=C[C@@H]2[C@@H]3CCC4=CC(=O)CC[C@@H]4[C@H]3CC[C@@]21CC,10.4%
13,CCOC(=O)c1c(C(C#N)=CN)c2ccc(Cl)c(Cl)c2n1C,90%
14,CCOC(=O)Nc1ccc(NCc2ccc(F)cc2)cc1N,12.8%
15,O=S(=O)(CC1CS1)c1ccc(Oc2ccccc2)cc1 (stereo not given),94.4%
16,CC=C(C)C(=O)O[C@H]1C(C)=C2[C@@H]3OC(=O)[C@@](C)(O)[C@@]3(O)[C@@H](OC(=O)CCC)C[C@](C)(OC(C)=O)[C@@H]2[C@@H]1OC(=O)CCCCCCC,15.2%
17,CC(C)N[C@@H]1CCn2c(=O)[nH]c3cccc(c32)[C@@H]1O,93.3%
18,CC(N[C@H]1C[C@H]1c1ccccc1)c1ccc2c(c1)OCCO2 (stereo not given in full),90.6%
19,CC(=O)N(C)c1cccc(-c2ccnc3c(C(=O)c4cccs4)cnn23)c1,44.9%
20,Clc1ccccc1C(c1ccccc1)(c1ccccc1)n1cccn1,9.07%

row,Structure (SMILES),"parasite growth, % of DMSO control"
1,O=C(Nc1ccncc1)C(=O)c1cn(Cc2ccc(Cl)cc2)c2ccccc12,91%
2,C=CCON=C(C[C@H]1O[C@@H]2O[C@]3(C)CC[C@@H]4[C@H](C)CC[C@@H]([C@H]1C)[C@@]24OO3)[C@H]1O[C@@H]2O[C@]3(C)CC[C@H]4[C@H](C)CC[C@@H]([C@@H]1C)[C@@]24OO3,21.6%
3,O=[N+]([O-])c1ncc[nH]1,89%
4,Cc1ccccc1-n1c(Cn2cnc3c(N)ncnc32)nc2cccc(C)c2c1=O,5.28%
5,C[C@@H]1CC[C@@]2(OC1)O[C@H]1C[C@H]3[C@@H]4CC=C5C[C@@H](O[C@@H]6O[C@H](CO)[C@@H](O[C@@H]7O[C@@H](C)[C@H](O)[C@@H](O)[C@@H]7O)[C@H](O)[C@@H]6O[C@@H]6O[C@@H](C)[C@H](O)[C@@H](O)[C@@H]6O)CC[C@]5(C)[C@@H]4CC[C@]3(C)[C@@H]1[C@H]2C,57.2%
6,CO[C@H]1CCC(O[C@H]2C[C@H]([C@]3(C)CC[C@]4(C[C@H](O)[C@@H](C)[C@@H]([C@@H](C)C=C(C)C(=O)[C@H](C)C[C@H](C)C(=O)O)O4)O3)O[C@]3(O[C@@H]([C@H]4O[C@@](O)(CO)[C@H](C)C[C@H]4C)C[C@H]3C)[C@H]2C)O[C@H]1C (stereo not given in full),11.2%
7,O=c1cccc2n1CC1CNC[C@H]2C1,71.3%
8,CC(C)[C@H]1C(=O)N[C@H](CO)Cc2c[nH]c3cccc(c23)N1C,87.1%
9,COc1cc2cc(c1Cl)N(C)C(=O)C[C@H](OC(=O)C(C)C)[C@]1(C)O[C@H]1[C@H](C)[C@@H]1C[C@@](O)(NC(=O)O1)[C@H](OC)C=CC=C(C)C2,14%
10,CC(C)[C@]12O[C@@H]1[C@@H]1O[C@]13[C@]1(O[C@H]1C[C@@H]1C4=C(CC[C@@]13C)C(=O)OC4)[C@H]2O,56.9%
11,C[C@]12CC[C@H]3[C@@H](CCC4=CC(=O)CC[C@@]43C)[C@H]1CC[C@H]2OC(=O)CCC1CCCC1,7.86%
12,CC(C)(O)C(=O)Nc1ccc([N+](=O)[O-])c(C(F)(F)F)c1,82.8%
13,C#CC1(O)CCC2C3CCC4=CC(=O)CCC4(C)C3CCC21C (stereo not given),78.6%
14,C[C@@H]1[C@H](O)[C@@H](C)C=CC=CCCC=CC=CC=CC=C[C@H](O[C@H]2O[C@@H](C)[C@H](O)[C@@H](N)[C@@H]2O)CC2O[C@](O)(C[C@@H](O)[C@H](O)CC[C@@H](O)C[C@@H](O)C[C@@H](O)CC(=O)O[C@H]1C)C[C@H](O)[C@H]2C(=O)O,94.4%
15,CCOC(=O)c1cncn1[C@H](C)c1ccccc1,46.8%
16,CCCCCC[C@H]1C(=O)O[C@H](C)[C@H](NC(=O)c2cccc(NC=O)c2O)C(=O)O[C@@H](C)[C@@H]1OC(=O)CC(C)C,12%
17,CC(C)(C)c1cc(C=C(C#N)C#N)cc(Br)c1O,34.5%
18,O=C1C=CC[C@@H]2[C@H]3CCCN4CCC[C@@H](CN12)[C@@H]34,101%
19,O=c1[nH]c2ccccc2n1C1CCN(Cc2ccc(-c3[nH]c4cc5ncnc5cc4nc3-c3ccccc3)cc2)CC1,4.63%
20,COC1=CC(C)=C[C@@H](C)[C@@H](O)[C@@H](C)CC(C)=CC=C[C@H](OC)[C@H]([C@@H](C)[C@@H](O)[C@H](C)[C@@]2(O)C[C@@H](O)[C@H](C)[C@@H](C(C)C)O2)OC1=O,6.56%
